Bioassay records (PubChem BioAssay)
IL1B secr inh – inhibitors of inflammasome signaling (IL-1 beta secretion); THP-1 LPS/ATP IL-1B secretion, AlphaLISA, 16 h; hits give low values; activity change, % at 57.5 µM; actives 4.7% (n = 360,000); AID 743279; in the data active means activity change below about -50%; inconclusive means mostly about -30% to -49%
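THP-1 cells pretreated 1 hr with compounds (up to 57.5 uM final), then stimulated with LPS (250 ng/mL final) plus ATP (1.25 mM final); secreted IL-1B measured by AlphaLISA after 16 hr, decreased signal indicating inhibition.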
HT1080-NT tox – kills 2HG-producing HT-1080-NT fibrosarcoma cells. Potency, µM (series often up to 46.1 µM), inactives show at the top dose activity, negative = less viability, hits mostly cytotoxic. actives 1.6% (n = 360,000). AID 686970. HT-1080-NT fibrosarcoma viability, CellTiter-Glo ATP luminescence, 48 h;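 further: NT is the 2HG producing partner of a matched IDH1 knockdown line; potency means the concentration at half of the fitted maximal effect; 0% = DMSO-treated cells and -100% = media-only wells without cells; nearly all actives have a fitted effect of over 55% in size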
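HT-1080-NT fibrosarcoma cells (2HG-overproducing), 750 cells/well in RPMI with 5% FBS, dosed after 2 h and incubated 48 h at 37C. CellTiter-Glo luminescence normalized to DMSO and no-cell wells; concentration-response curves fitted and classed.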
TDP1 cell CPT – growth inhibition of DT40 Tdp1-/-;hTDP1 cells with camptothecin (screen for TDP1 inhibitors). chicken DT40 Tdp1-/-;hTDP1 cells + 20 nM CPT, ATP luminescence, 48 h. Potency, µM (top dose mostly 46.2 µM), without a hit: at the top dose activity change, negative = growth inhibition, most hits filed as inhibitors. actives 12% (n = 420,000). AID 686979; further: potency means the concentration at half of the fitted maximal effect; nearly all actives have a fitted effect of over 55% in size
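Cell growth measured by CellTiter-Glo luminescence after a minimum 48 h, 37 C compound exposure with 20 nM CPT in Tdp1-knockout DT40 cells stably expressing hTDP1, seeded 400/well; qHTS titration format.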
TDP1 cell noCPT – qHTS for Inhibitors of human tyrosyl-DNA phosphodiesterase 1 (TDP1): qHTS in cells in absence of CPT | actives 15% (n = 420,000) | DT40 Tdp1-/- hTDP1 cells, no CPT, ATP luminescence, 48 h | AID 686978, 2013 | Potency, µM (highest dose often 46.2 µM), for the others: at the highest dose activity change, negative = growth inhibition, most hits filed as inhibitors; further: potency means the concentration at half of the fitted maximal effect; nearly all actives have a fitted effect of over 55% in size
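Chicken DT40 Tdp1-/- cells stably complemented with human TDP1 were seeded at 400 cells/well with DMSO in place of 20 nM camptothecin. After compound pinning, cells grew at least 48 hr at 37 °C; viability read by CellTiter-Glo luminescence.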
HT1080 IDH1KD tx – HT-1080 IDH1 knockdown cell toxicity (counter line). HT-1080 IDH1 knockdown viability, ATP luminescence, 48 h. Potency, µM (titrated, usually from 46.1 µM), inactives show top-dose activity, negative = toxicity, actives largely listed as cytotoxic. AID 686971. actives 2% (n = 360,000);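 further: potency means the concentration at half of the fitted maximal effect; 0% = DMSO wells and -100% = cell-free medium wells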
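In this qHTS, HT-1080 cells depleted of IDH1 are exposed for 48 h at 37 °C to compound titrations. Toxicity is scored from CellTiter-Glo luminescence, with DMSO as full viability and medium alone as none.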
Starred values were filed as active, the others as inactive; ? = inconclusive; / = no result shown; [ ] = another dose, or the depositor's remark. An excerpt weighted towards active compounds, which were near 19% of everything screened. Unless noted, the call rests on the fitted dose curve; in most records, active means well fitted curve in the direction sought with a large enough effect; inconclusive means small, poorly fitted or top-dose-only effect, or another doubt; inactive means no such curve, though single readings can be large; an effect the other way counts as inactive or inconclusive. Unless noted, on the % scale 0 is the no-effect control and ±100 the full control effect.

SMILES	IL1B secr inh	HT1080-NT tox	TDP1 cell CPT	TDP1 cell noCPT	HT1080 IDH1KD tx
COc1ccc(N2CCN(C(=O)c3c(-c4ccccc4)noc3C)CC2)cc1	0.0	0.0%	?	?	-2.8%
COc1cc(NC(=O)CNC(=O)Cn2c(C)cc3ccccc3c2=O)cc(OC)c1OC	42.3	0.7%	13µM*	14.6µM*	-9.2%
CCOC(=O)c1c(C)oc2ncnc(N3CCN(c4ccccc4OC)CC3)c12	/	/	?	16.4µM*	/
CCc1nc2ccccc2c(C(=O)OCC(=O)N(C)Cc2ccccc2)c1C	-12.9	-11.4%	?	?	-14.4%
O=C(CN1C(=O)COc2ccccc21)NCCCN1CCCCC1	17.0	-0.9%	5.4%	0.8%	6.8%
COc1ccc(-c2nc[nH]c2[N+](=O)[O-])cc1	8.5	-1.9%	12.5%	2.6%	1.4%
CN1CCN(CCOc2ccc(Cl)c(Cl)c2)CC1	7.1	-12.4%	16.4µM*	?	-17.2%
COC(=O)[C@]1(Cc2ccccc2)N[C@H](CN(C)C(=O)c2ccc(F)cc2)[C@@H]2C(=O)N(C)C(=O)[C@@H]21	11.3	1.6%	-14.7%	-2.8%	3.4%
Cc1nnc(NC(=O)c2ccc(S(=O)(=O)N(C)c3ccccc3)cc2)s1	-4.6	-5.6%	-21.7%	-24.1%	-23.5%
O=C(C1CCN(S(=O)(=O)c2cccc3nsnc23)CC1)N1CC=C(c2ccccc2)CC1	7.6	-6.8%	18.4µM*	16.4µM*	-15.9%
CCN=C1S/C(=C\c2cc(OCC)c(O)cc2Br)C(=O)N1CC	-20.0	18.4µM*	20.6µM*	11.6µM*	20.6µM*
COc1cc(CNC[C@H]2O[C@@H](n3ccc(N)nc3=O)[C@H](O)[C@@H]2O)ccc1OCc1ccc(C)cc1	-18.3	-2.4%	-0.9%	-10.7%	4.0%
COC(=O)c1ccc(OCC(O)CN2CCc3cc(OC)c(OC)cc3C2c2ccccc2)cc1 (stereo not given)	-6.6	?	5.8µM*	5.8µM*	16.4µM*
Cc1cc(O)ccc1Nc1nc2ccccc2nc1Nc1ccc(O)cc1C	-7.3	1.0%	8.2µM*	5.17µM*	-8.3%
CC(=O)c1c(C)oc(C)c1CSCc1ccc(C(=O)O)o1	2.3	2.1%	-16.8%	-8.9%	-4.6%
COc1ccc(-n2c(C)nc3c(cnn3-c3ccc(C)cc3)c2=O)cc1	-12.5	-5.8%	14.6µM*	?	0.0%
CCOc1cc(N2CCOCC2)c(OCC)cc1NC(=O)C(C)Oc1ccccc1 (stereo not given)	-2.2	-15.1%	?	13µM*	-22.1%
Cc1cc(-c2ccc(C)c(S(=O)(=O)NCC3CCN(Cc4ccccc4F)CC3)c2)on1	?	?	18.4µM*	23.1µM*	-22.5%
COc1ccccc1CNC(=O)C(NS(=O)(=O)c1ccc2c(c1)oc(=O)n2C)C(C)C (stereo not given)	10.4	10.0%	-1.8%	-28.3%	8.9%
O=C1Nc2c(c(=O)[nH]c(=O)n2-c2ccccc2)C1(NS(=O)(=O)c1ccc(Cl)cc1)C(F)(F)F (stereo not given)	/	/	2.4%	3.6%	/
COCCCNS(=O)(=O)c1ccc2[nH]c3c(c2c1)CCCCC3	31.0	-19.6%	-49.7%	?	0.0%
CCOc1ccccc1-c1cc(C(=O)N/N=C/c2ccc(O)c(OC)c2)c2ccccc2n1	-5.7	?	1.46µM*	0.581µM*	?
Cc1cccc(NC(=O)CNC(=O)COc2ccc(C(=O)c3ccc(F)cc3)cc2)c1C	41.5	3.2%	18.4µM*	10.3µM*	-0.4%
Cc1ccc(NC(=O)c2ccc3nc[nH]c3c2)nc1	8.4	-14.2%	23.1µM*	18.4µM*	?
Cc1cc(-c2ccccc2)nc(N/N=C/c2ccco2)n1	-11.2	?	29.1µM*	?	?
SMILES	IL1B secr inh	HT1080-NT tox	TDP1 cell CPT	TDP1 cell noCPT	HT1080 IDH1KD tx
CC(C)(C)CC(C)(C)N=C1Nc2cc(Cl)c(Cl)cc2NC12C[C@H]1CCC(=O)N3CC[C@@H](C2)[C@@H]13 (stereo not given in full)	-64.2*	-16.0%	?	?	-5.5%
CCOC(=O)Cn1nnnc1C(CC)N(Cc1ccccc1)Cc1cc2cc(C)ccc2[nH]c1=O (stereo not given)	15.7	12.0%	?	-29.1%	-0.8%
COc1ccc(N(CC(=O)NCc2cccs2)S(=O)(=O)c2ccc(C(C)=O)cc2)cc1	-1.4	1.0%	0.2%	?	-4.8%
C=CCc1ccc(OCCOCCOc2cccc3cccnc23)c(OC)c1	-12.4	-22.3%	?	29.1µM*	-22.3%
COc1cc(/C=N/NC(=O)C2COc3ccccc3O2)ccc1O (stereo not given)	-8.6	-2.6%	-10.7%	-17.7%	-1.1%
CC(=O)c1cc(-c2ccc(F)cc2)n(CC(=O)NCc2cccs2)c1C	1.7	?	?	?	?
CSc1ccc(Cl)c(C(=O)Nc2cc(S(=O)(=O)N3CCOCC3)ccc2N2CCOCC2)c1	-24.0	-4.0%	-26.5%	?	-7.2%
COc1ccc(N2CCN(c3oc(/C=C/c4cccc(OC)c4)nc3C#N)CC2)cc1	/	/	-1.9%	10.2%	/
Cc1cccc(-n2c(O)c(C=NCc3ccccn3)c3ccccc3c2=O)c1	?	-10.2%	18.4µM*	?	-19.4%
CCC1CCCCN1CCCNC(=O)c1cn(CC)c2ccc(S(=O)(=O)N(C)C3CCCCC3)cc2c1=O (stereo not given)	?	-0.7%	?	20.6µM*	-15.3%
C/C(=N\NC(=O)c1cc(C)nc2ccccc12)c1cccc(Cl)c1	-21.1	-16.2%	-25.8%	-19.1%	-22.1%
CC(=O)Nc1cc(C(C)C)c(O)c(C(C)C)c1	-1.7	0.1%	-6.7%	-27.2%	-3.3%
CCOCc1cn(CC(=O)c2ccc(Cl)cc2)c(C)nc1=N	1.3	-5.6%	-3.3%	-5.8%	-3.9%
CCN1CCN(c2ccc(Nc3ccnc4ccccc34)cc2)CC1	-1.4	-43.3%	11.6µM*	5.8µM*	?
COc1ccc(C(=O)c2ccccc2)c(O)c1	-16.6	7.0%	?	?	5.1%
COc1ccc(NC(=O)CNC(=O)Cn2c(C)cc3ccccc3c2=O)cc1OC	2.7	-9.4%	13µM*	20.6µM*	-0.2%
COCCCn1c(SCC(=O)NCc2ccccc2)nc2c(sc3ccccc32)c1=O	/	/	-15.0%	-16.8%	/
O=C(Nc1cccc(Cl)c1)OC1CCCCc2cccnc21 (stereo not given)	-79.7*	-1.0%	13µM*	?	-21.6%
CN(CC(=O)Nc1ccc(Cl)cc1)CC(=O)Nc1sc2c(c1C(N)=O)CCC2	?	-5.8%	20.6µM*	14.6µM*	-19.1%
COc1ccc(-n2c(SCc3ccccc3)nc3c([nH]c4ccccc43)c2=O)cc1	/	/	?	23.1µM*	/
COc1ccc(Cl)cc1NC(=O)C(C)N1CCN(C/C=C/c2ccccc2)CC1 (stereo not given)	-58.9*	?	?	20.6µM*	?
C/C(=N\NC(=O)C1COc2ccccc2O1)c1ccccn1 (stereo not given)	0.0	?	5.8µM*	2.91µM*	?
